# Among all 5,500 compounds or so, about 2,000 (36%) were called active. Inconclusive results (about 18%) are left out. The list shows a part of the results. A number with no mark means an inactive call. Cut-off read from the data, not from the text of the source: active = normalized growth mostly below about 0.91 (no sharp cut-off); inconclusive = no clear call, values can overlap the other calls; inactive = mostly above about 0.92.
# Experiment: chemical genetic growth profiling, strain panel (AID 1159580);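 note: tested at 20 µM; growth read once vehicle control cultures reached saturation at 30 °C; 1 = growth at the plate median or of vehicle wells; lower values mean less growth of the strain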
# Conditions: S. cerevisiae deletion strains, growth OD
smiles,measurement,setting,value
Cc1ccc(C)c(OCCCC(C)(C)C(=O)O)c1,normalized growth,"locus YJR066W, strain TOR1, hits give low values",0.834
same,normalized growth,"locus YJR075W, strain HOC1, hits give low values",0.937
same,normalized growth,"locus YKL009W, strain mrt4, hits give low values",0.437 (active)
same,normalized growth,"locus YKL068W, hits give low values",0.923 (active)
same,normalized growth,"locus YKL085W, strain MDH1 (second series), hits give low values",0.492 (active)
same,normalized growth,"locus YKL085W, strain MDH1, hits give low values",0.492 (active)
same,normalized growth,"locus YKL160W, strain elf1, hits give low values",0.968
same,normalized growth,"locus YKL190W, strain CNB1, hits give low values",0.962
same,normalized growth,"locus YKR001C, strain vps1, hits give low values",0.644 (active)
same,normalized growth,"locus YKR026C, strain gcn3, hits give low values",0.976
same,normalized growth,"locus YKR091W, strain srl3, hits give low values",0.979
same,normalized growth,"locus YLL001W, strain dnm1, hits give low values",0.975
same,normalized growth,"locus YLL026W, hits give low values",0.976
same,normalized growth,"locus YLL041C, strain sdh2, hits give low values",0.98
same,normalized growth,"locus YLR027C, strain aat2, hits give low values",0.969
same,normalized growth,"locus YLR039C, strain RIC1, hits give low values",0.469 (active)
same,normalized growth,"locus YLR058C, strain SHM2, hits give low values",0.956
same,normalized growth,"locus YLR102C, strain apc9, hits give low values",0.949
same,normalized growth,"locus YLR113W, strain HOG1, hits give low values",0.752 (active)
same,normalized growth,"locus YLR221C, strain rsa3, hits give low values",0.959
same,normalized growth,"locus YLR258W, strain gsy2, hits give low values",0.942
same,normalized growth,"locus YLR262C, strain YPT6 (second series), hits give low values",0.706 (active)
same,normalized growth,"locus YLR262C, strain YPT6, hits give low values",0.509 (active)
same,normalized growth,"locus YLR268W, strain sec22, hits give low values",0.845 (active)
same,normalized growth,"locus YLR320W, strain mms22, hits give low values",0.919
same,normalized growth,"locus YLR330W, strain CHS5, hits give low values",0.932
same,normalized growth,"locus YLR342W, strain FKS1 (second series), hits give low values",0.751 (active)
same,normalized growth,"locus YLR342W, strain FKS1, hits give low values",0.965
same,normalized growth,"locus YLR357W, strain rsc2, hits give low values",1.1
same,normalized growth,"locus YLR370C, strain arc18, hits give low values",0.948
same,normalized growth,"locus YLR371W, strain rom2, hits give low values",0.942
same,normalized growth,"locus YLR384C, strain iki3, hits give low values",0.987
same,normalized growth,"locus YLR418C, strain cdc73, hits give low values",0.824 (active)
same,normalized growth,"locus YML016C, strain PPZ1, hits give low values",0.951
same,normalized growth,"locus YML032C, strain rad52, hits give low values",0.847 (active)
same,normalized growth,"locus YML120C, strain ndi1, hits give low values",0.942
same,normalized growth,"locus YML124C, strain tub3, hits give low values",0.934
same,normalized growth,"locus YMR058W, strain fet3, hits give low values",0.963
same,normalized growth,"locus YMR078C, strain ctf18, hits give low values",0.918
same,normalized growth,"locus YMR125W, strain sto1, hits give low values",1.03
same,normalized growth,"locus YMR129W, hits give low values",0.983
same,normalized growth,"locus YMR205C, strain PFK2, hits give low values",0.986
same,normalized growth,"locus YMR223W, strain ubp8, hits give low values",0.865 (active)
same,normalized growth,"locus YMR231W, strain pep5, hits give low values",0.964
same,normalized growth,"locus YMR307W, strain GAS1, hits give low values",0.481 (active)
same,normalized growth,"locus YNL067W, strain RPL9B, hits give low values",0.956
same,normalized growth,"locus YNL071W, strain lat1, hits give low values",0.945
same,normalized growth,"locus YNL183C, strain NPR1, hits give low values",0.843
same,normalized growth,"locus YNL209W, strain ssb2, hits give low values",0.99
same,normalized growth,"locus YNL233W, strain BNI4, hits give low values",0.935
same,normalized growth,"locus YNL248C, strain rpa49, hits give low values",1.02
same,normalized growth,"locus YNL250W, strain rad50, hits give low values",0.578 (active)
same,normalized growth,"locus YNL271C, strain bni1, hits give low values",0.452 (active)
same,normalized growth,"locus YNL298W, strain CLA4, hits give low values",0.202 (active)
same,normalized growth,"locus YNL307C, strain MCK1, hits give low values",0.649 (active)
same,normalized growth,"locus YNL322C, strain KRE1 (second series), hits give low values",0.992
same,normalized growth,"locus YNR049C, strain mso1, hits give low values",0.982
same,normalized growth,"locus YNR052C, strain pop2, hits give low values",0.775 (active)
same,normalized growth,"locus YOL012C, strain htz1",0.759
same,normalized growth,"locus YOL147C, strain pex11, hits give low values",0.908 (active)
same,normalized growth,"locus YOR001W, strain rrp6, hits give low values",0.953
same,normalized growth,"locus YOR061W, strain CKA2, hits give low values",0.926
same,normalized growth,"locus YOR069W, strain VPS5, hits give low values",0.971
same,normalized growth,"locus YOR070C, strain gyp1, hits give low values",0.973
same,normalized growth,"locus YOR080W, strain dia2, hits give low values",1.01
same,normalized growth,"locus YOR083W, strain WHI5, hits give low values",0.982
same,normalized growth,"locus YOR106W, strain vam3, hits give low values",0.959
same,normalized growth,"locus YOR136W, strain idh2, hits give low values",0.989
same,normalized growth,"locus YOR144C, strain elg1, hits give low values",0.907 (active)
same,normalized growth,"locus YOR184W, strain ser1, hits give low values",0.675 (active)
same,normalized growth,"locus YOR231W, strain MKK1, hits give low values",0.803 (active)
same,normalized growth,"locus YOR265W, strain rbl2, hits give low values",1
same,normalized growth,"locus YOR270C, strain vph1, hits give low values",0.961
same,normalized growth,"locus YOR290C, strain snf2, hits give low values",0.906
same,normalized growth,"locus YOR316C, strain cot1, hits give low values",0.939
same,normalized growth,"locus YPL051W, strain arl3, hits give low values",0.923
same,normalized growth,"locus YPL055C, strain LGE1, hits give low values",0.925
same,normalized growth,"locus YPL078C, strain atp4, hits give low values",0.975
same,normalized growth,"locus YPL106C, strain sse1, hits give low values",1.15
same,normalized growth,"locus YPL240C, strain hsp82, hits give low values",0.977
same,normalized growth,"locus YPL241C, strain CIN2, hits give low values",0.948
same,normalized growth,"locus YPL256C, strain CLN2, hits give low values",0.825 (active)
same,normalized growth,"locus YPR119W, strain clb2, hits give low values",0.93 (active)
same,normalized growth,"locus YPR141C, strain kar3, hits give low values",0.817 (active)
same,normalized growth,"locus YPR163C, strain tif3, hits give low values",0.857 (active)
same,normalized growth,"locus YPR167C, strain met16, hits give low values",0.914 (active)
same,normalized growth,"strain wtn01, hits give low values",0.877 (active)

# Source: PubChem BioAssay AID1159580 (chemical genetic matrix, 2015)
